SW480 rerep – A quantitative high throughput screen for small molecules that induce DNA re-replication in SW480 colon adenocarcinoma cells. SW480 DNA re-replication, Hoechst DNA content imaging, 48 h. Potency, µM (doses to about 46.1 µM), without a hit: at the highest dose re-replication activation, most hits filed as activators. 340,000 tested, 1.8% active. AID 624297, 2012; also: % of control where 0% means no effect; nearly all actives have a fitted effect of over 55% in size
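SW480 cells exposed to compounds for 48 hr at 37 C, 5% CO2, then Hoechst-stained 40 min. Nuclear DNA content imaged by fluorescence scanning (405 nm excitation, 500-530 nm emission); re-replication scored as increased high-intensity nuclei.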
MCF10A rerep – A quantitative high throughput screen for small molecules that induce DNA re-replication in MCF 10a normal breast cells. MCF 10A DNA re-replication, Hoechst nuclear intensity, 48 h. 350,000 tested, 2.9% active. Potency, µM (highest dose often 46.1 µM), without a hit: at the highest dose activity, positive = re-replication, hits mostly activators. AID 624296, 2012; also: % of control where 0% means no effect; nearly all actives have a fitted effect of over 50% in size
KB-3-1 tox – qHTS assay for MDR1-selective chemotherapeutics: Primary screen using the parental adenocarcinoma cell KB-3-1; KB-3-1 viability, CellTiter-Glo ATP luminescence, 72 h; Potency, µM (series often up to 46.1 µM), usual class: cytotoxic; 400,000 tested, 1.4% active; AID 1347075, 2019; also: % is scaled to controls: 0 for no effect and ±100 for the full control effect; nearly all actives have a fitted effect of over 60% in size
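Here the drug-naive KB-3-1 line serves as comparator for MDR sub-line selectivity; cells received compound titrations, 72 h at 37 °C, then CellTiter-Glo readout.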
KB-V1 MDR tox – qHTS assay for MDR1-selective chemotherapeutics: Primary screen using the drug-selected MDR subline cells KB-V1 | 400,000 tested, 3.4% active | Potency, µM (doses to about 46.1 µM), hits mostly cytotoxic | KB-V1 MDR cells viability, CellTiter-Glo, 72 h; also: % is scaled to controls: 0 for no effect and ±100 for the full control effect; nearly all actives have a fitted effect of over 60% in size
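Readout: CellTiter-Glo luminescence, 10 min after addition. Cells: KB-V1 MDR subline, 72 h at 37 degrees C with compound. Analysis: corrected, normalized data fitted to concentration-effect curves.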
12-LOX inh – Primary qHTS assay for inhibitors of human arachidonate 12S-lipoxygenase (ALOX12): Round 2; purified 12hLO, xylenol orange hydroperoxide absorbance; Potency, µM (titrated, usually from 108 µM), for inactives: top-dose activity change, negative = inhibition, most hits filed as inhibitors; 580,000 tested, 1.1% active; AID 1671190, 2021; also: % is scaled to controls: 0 for no effect and ±100 for the full control effect
Target sequence (P18054 whole entry, looked up): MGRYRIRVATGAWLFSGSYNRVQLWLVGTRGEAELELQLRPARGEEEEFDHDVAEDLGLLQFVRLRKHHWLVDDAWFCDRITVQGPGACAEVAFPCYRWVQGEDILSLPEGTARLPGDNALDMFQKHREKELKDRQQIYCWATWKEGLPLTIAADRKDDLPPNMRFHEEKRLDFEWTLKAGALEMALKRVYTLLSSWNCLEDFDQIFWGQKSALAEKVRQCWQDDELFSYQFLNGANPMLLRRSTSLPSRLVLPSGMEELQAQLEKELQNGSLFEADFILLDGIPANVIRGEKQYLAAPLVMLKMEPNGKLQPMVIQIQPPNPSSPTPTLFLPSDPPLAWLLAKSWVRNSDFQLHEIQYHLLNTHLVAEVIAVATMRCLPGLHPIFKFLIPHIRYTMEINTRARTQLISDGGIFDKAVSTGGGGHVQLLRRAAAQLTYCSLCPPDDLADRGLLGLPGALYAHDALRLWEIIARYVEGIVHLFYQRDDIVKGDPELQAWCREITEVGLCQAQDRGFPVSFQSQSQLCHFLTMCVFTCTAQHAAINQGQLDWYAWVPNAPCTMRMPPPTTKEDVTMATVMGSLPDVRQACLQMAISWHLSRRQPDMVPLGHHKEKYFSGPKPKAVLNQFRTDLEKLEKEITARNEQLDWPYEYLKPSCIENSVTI
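Purified human 12hLO at 150 nM in 25 mM Hepes, 0.01% Triton X-100, pH 7.0, preincubated 15 min at room temperature with compound. Reaction started with 40 uM arachidonic acid, 30 min at room temperature. Hydroperoxide measured by Fe-xylenol orange, 573/405 nm absorbance ratio.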
PINK1 modulator – A Quantitative High throughput Screen to Identify Chemical Modulators of PINK1 Expression; 410,000 tested, 0.2% active; PINK1 immunofluorescence, high-content cytometry, 24 h; AID 624263, 2012; Potency, µM (doses to about 76.6 µM), for inactives: at the top dose activation (PINK1 increase), hits mostly activators; active = well fitted activation curve with a large enough effect; inconclusive = small, poorly fitted or top-dose-only effect; cell line not stated here; also: % of control where 0% means no effect; nearly all actives have a fitted effect of over 65% in size
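Compound titrations (5 concentrations, 24 h) on a stable cell line; DMSO and CCCP controls. Endpoint: fixed-cell PINK1 immunofluorescence with mitochondrial, cell and nuclear markers, scanned by microplate cytometer.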
The depositor's hits bear a star; i = inactive; ? = inconclusive; / = no result given; ! = not confirmed by another sample; [ ] = remark or other dose. Most compounds without a hit are left out; they make up all but 5.8% or so of the library. Unless noted, calls follow the shape of the dose curve; as a rule, active = well fitted curve in the direction sought with a large enough effect; inconclusive = small, poorly fitted or top-dose-only effect, or another doubt; inactive = no such curve, though single readings can be large; an effect the other way counts as inactive or inconclusive. Potency is read from the fitted curve at half-maximal effect.

SMILES	SW480 rerep	MCF10A rerep	KB-3-1 tox	KB-V1 MDR tox	12-LOX inh	PINK1 modulator
CCOCCCNC(=O)c1cc2c(=O)n(CC)c3ccccc3c2s1	?	23µM*	?	i	1%	10%
CCC(CO)NS(=O)(=O)c1cc(C)c(Br)cc1Cl (stereo unspecified)	/	/	/	/	17%	/
Cc1cc(C)c2cc(C#N)c(N3CCCN(C(=S)NCCCN(C)C)CC3)nc2c1	?	7.3µM*	?	?	14%	-2%
Cc1nc2c(o1)C(=O)c1ccccc1C2=Nc1ccccc1	4.1µM*	6.5µM*	4.6µM*	3.3µM*	0%	-2%
CC(C)c1cc(C(C)C)c(S(=O)(=O)NNC(=O)c2ccncc2)c(C(C)C)c1	-129%	0%	i	15µM*	-15%	7%
O=C(/C=C/c1cccc([N+](=O)[O-])c1)c1ccc([N+](=O)[O-])o1	?	1.6µM*	?	i	-5%	-2%
O=C(N/N=C/c1ccc([N+](=O)[O-])o1)C(O)c1ccccc1 (stereo unspecified)	?	12µM*	?	i	0%	45µM*
CCOC(=O)C(C)(C)NS(=O)(=O)c1ccc(Cl)c([N+](=O)[O-])c1	-5%	?	?	i	-10%	7%
CC(C)Oc1ccc2ccccc2c1/C=C(\C#N)c1nc2ccccc2[nH]1	/	/	/	/	10%	/
COc1ccc(-n2c(CCc3ccccc3)nnc2SCC(=O)c2ccc(Cl)cc2)cc1	14%	23%	?	5.8µM*	-16%	5%
COc1ccc(-n2nnnc2SCC(=O)c2ccc3c(c2)OCCO3)c(OC)c1	2%	-1%	i	9.2µM*	-1%	1%
Cc1ccsc1C(=O)NCC(c1cccs1)N1CCOCC1 (stereo unspecified)	/	/	i	?	-11%	11%
O=C(CCc1ccccc1)N1CCC2(CC1)NC(=O)N(c1ccccc1)N2	/	/	/	/	2.2µM*	/
Cc1ccc(/C=C2\SC(=S)N(CCCC(=O)Nc3cc(C)on3)C2=O)cc1	3%	2%	i	?	1%	-1%
COC(=O)[C@@H]1Cc2ncn(C)c2CN1S(=O)(=O)c1ccc(OC)cc1	/	/	/	/	32µM*	/
CN(C)/C=N/C(=S)Nc1ccc(Cl)cc1	-6%	0%	i	i	-27%	0%
CCNC(=O)C(C)Sc1nnc(-c2cccs2)n1C1CC1 (stereo unspecified)	/	/	/	/	-8%	/
COc1cccc(OC)c1C(=O)Nc1cccc(-c2nc3cc(Cl)ccc3o2)c1	/	/	/	/	0%	/
CCOC(=O)C1=CNc2nncn2C1(O)C(F)(F)F (stereo unspecified)	/	/	/	/	-30%	/
CCCNC(=O)[C@@H]1Cc2cn(Cc3ccncc3)c3cccc(c23)[C@H](CC(C)C)N1	/	/	/	/	0%[176 µM]	/
Nc1cccc(C(=O)c2ccc(F)cc2)c1	/	/	/	/	28%	/
CC(NC(=O)C1CCCC1)C1CCCO1 (stereo unspecified)	/	/	/	/	9%	/
COc1ccc(C(CC(=O)Nc2ccc(Cl)cc2F)NC(=O)C(F)(F)F)cc1 (stereo unspecified)	-10%	2%	i	8.2µM*	-2%	12%[38.3 µM]
COc1cc(/C=C/C(=O)O)cc(Br)c1O	20%	-6%	i	i	-13%	-1%
CCOc1cc(NC(=O)c2ccccc2OC)c(OCC)cc1NC(=O)c1ccccc1	15µM*	?	?	i	21%	0%
SMILES	SW480 rerep	MCF10A rerep	KB-3-1 tox	KB-V1 MDR tox	12-LOX inh	PINK1 modulator
O=C(c1cc(-c2cccs2)nc2ccccc12)N1CCC1	/	/	/	/	28%	/
CCOC(=O)c1sc(-c2ccc(F)cc2)cc1N	-6%	?	i	i	?	?
COc1ccc(-c2c(C)oc3cc(OCCN4CCN(CCO)CC4)ccc3c2=O)cc1	/	/	/	/	-3%	/
O=C(NCc1ccc2c(c1)OCO2)C1CC(c2cccc(Br)c2)=NO1 (stereo unspecified)	-11%	12µM*	i	i	0%	0%
O=C(Cc1cccs1)N/N=C/C(Br)=C/c1ccccc1	14%	18µM*	i	i	19%	12%[38.3 µM]
Cc1cc(C(=O)CSc2nnc(N)s2)c(C)n1Cc1cccs1	-70%	16%	?	23µM*	18%	1%
CC[N+](CC)(CC)CCOc1ccc(/C=C/c2ccccc2)cc1	-32%	0%	?	i	50µM*!	?
COc1cccc(CCC(=O)N2CCC3(CC2)NC(=O)N(c2ccccc2)N3)c1	/	/	/	/	2.5µM*	/
CCN(CC)CCCNc1nc2ccccc2c2nc(-c3ccncc3)nn12	?	?	18µM*	?	-5%	-2%
Cc1cnc(CC2CCCN(C(=O)CCc3c[nH]c4ccccc34)C2)n1C(C)C (stereo unspecified)	/	/	/	/	9%	/
C=CCOC(=O)C1=C(C)NC(=O)NC1c1cn(-c2ccccc2)nc1-c1cccs1 (stereo unspecified)	-6%	10%	i	21µM*	?	3%[38.3 µM]
CCN(c1ccccc1)S(=O)(=O)c1ccc(C(=O)Nc2nnc(C3CC3)o2)cc1	?	1%	?	7.3µM*	-4%	4%
Cc1ccc(/C=N/NC(=O)c2n[nH]c3c2CCCC3)cc1	0.73µM*	?	?	1.2µM*	248%	3%
COCCNC(=O)c1cc(-c2cccs2)on1	1%	-6%	21µM*	21µM*	4%	3%
CC(=O)Nc1ccc(NC(=O)CCn2cnc3c2c(=O)n(C)c(=O)n3C)cc1	/	/	/	/	-3%	/
CC(=O)Nc1ccc(NC(=O)C2CCC(N3C(=O)C4C5C=CC(C6CC56)C4C3=O)CC2)cc1 (stereo unspecified)	2%	23µM*	i	i	7%	5%
Nc1cccc2c1C(=O)N(C(=O)/C=C/c1cccc(Br)c1)C2=O	?	21µM*	i	?	-23%	0%
Cc1ccc(C(=O)N/C(=C\c2ccc(-c3ccc(Cl)cc3)o2)C(=O)NCCCN(C)C)cc1	18µM*	?	?	i	-28%	-4%
Cc1cc2cc(C#N)c(NCCNC(=S)NCCCN3CCOCC3)nc2cc1C	16µM*	21µM*	i	?	-6%	1%

From PubChem BioAssay
